Assay in all cases: NCI-60 one-dose screen, 48 h (100 = growth as untreated, 0 = no growth, -100 = all killed)
For assay [1], the system named is NCI-H23 lung. The following applies: 10 µM unless noted.
Assay [2] deals with NCI-H226 lung. The conditions noted are these: 10 µM unless noted.
In assay [3] the test system is NCI-H322M lung. The conditions noted are these: 10 µM unless noted.
The subject of assay [4] is HOP-62 NSCLC. The conditions noted are these: 10 µM unless noted.
The subject of assay [5] is NCI-H460 lung. The following applies: 10 µM unless noted.
Assay [6] relates to HOP-92 NSCLC. The conditions noted are these: 10 µM unless noted.
The subject of assay [7] is NCI-H522 lung. The conditions noted are these: 10 µM unless noted.
Assay [8] has as its system 786-0 renal. The following applies: 10 µM unless noted.
The test system of assay [9] is COLO 205 colon. The conditions noted are these: 10 µM unless noted.
Assay [10] has as its system DU-145 prostate. The conditions noted are these: 10 µM unless noted.
Assay [11] has as its system K-562 leukemia. The following applies: 10 µM unless noted.
The test system of assay [12] is MALME-3M melanoma. The following applies: 10 µM unless noted.
For assay [13], the system named is MDA-MB-231 breast. The following applies: 10 µM unless noted.
Assay [14] relates to RXF 393 renal. The conditions noted are these: 10 µM unless noted.
For assay [15], the system named is SF-268 CNS. The following applies: 10 µM unless noted.
Assay [16] has as its system SF-295 CNS. The conditions noted are these: 10 µM unless noted.
For assay [17], the system named is SF-539 CNS. The following applies: 10 µM unless noted.
Assay [18] has as its system UACC-257 melanoma. The conditions noted are these: 10 µM.
Assay [19] concerns M14 melanoma. The following applies: 10 µM unless noted.
Assay [20] relates to A549/ATCC NSCLC. The conditions noted are these: 10 µM unless noted.

This is part of a sample that, as a whole, favours compounds with a hit. Of some 83,000 tested, about 20% had one in any assay.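 Negative percent growth values reflect cell death: -40 means 40% of the cells present at the start died, and -100 means all died.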 Unmarked numbers belong to inactive results. The source made the active and inactive calls. Rule for the calls: active = growth percent below 10; inactive = the rest.

For the compound `CC(C)=CCc1c(O)c(CC=C(C)C)c2c(c1O)C(=O)C1=C[C@@H]3C[C@H]4C(C)(C)O[C@@](C/C=C(\C)C(=O)O)(C3=O)[C@@]14O2`, the growth in assay [1] is -59.3% (active); in assay [2], 72.1%; in assay [3] it was 21.7%; in [4] it was -13.7% (active); in [5], -41.8% (active); in assay [6] it was -21.8% (active). Also, the growth in assay [7] is -51.4% (active); in assay [8], -27.6% (active); in [9], -94.2% (active); in assay [10], -60.5% (active); in assay [11] it was 5.16% (active); in [12], -19.3% (active). For the same compound, the growth in assay [13] was 29.8%; in assay [14], -82.2% (active); in assay [15] it was 5.98% (active); in [16] it was -9.35% (active); in assay [17] it was -77.5% (active); in assay [18], -38.2% (active). In [19], the growth was 5.07% (active).

In the case of `COc1cc2cc(Oc3ccc(NC(=O)Nc4cccc(C(F)(F)F)c4)cc3)c(C)nc2cc1OCCN(C)C`, the growth in assay [1] is 91.2%; in [2] it was 104%; in assay [3], 117%; in assay [4], 105%; in assay [5], 99.9%; in assay [6] it was 74.7%. Moreover, the growth in assay [7] was 102%; in assay [8], 88.7%; in assay [9], 98.5%; in [10], 92.5%; in assay [11], 10% (active); in assay [12] it was 84.7%. Besides, the growth in assay [13] was 98.1%; in assay [14], 75.9%; in [15] it was 107%; in [16], 81.1%; in assay [17] it was 92%; in assay [18], 100%. Further, the growth in assay [19] is 107%.

For `O=C(Nc1cccc(-c2nc(-c3ccc(NC(=O)c4cccs4)cc3Cl)no2)c1)Nc1ccc(NC(=O)C2CC2)c(C(F)(F)F)c1`, the growth was -49.8% (active) in assay [1]; -46.4% (active) in assay [2]; -5.29% (active) in assay [3]; -44% (active) in assay [4]; -56.9% (active) in assay [5]; -40% (active) in assay [6]. Moreover, the growth is -34.5% (active) in [7]; -30.7% (active) in [8]; -51.7% (active) in [9]; -13.4% (active) in [10]; -11.1% (active) in assay [11]; -80.6% (active) in [12]. For the same compound, the growth in [13] is -58.2% (active); in assay [14], -83.7% (active); in assay [15] it was -33.8% (active); in assay [16] it was -63.1% (active); in [17], -85.4% (active); in [18], -32.2% (active). The growth in assay [19] is -41.1% (active).

For `COc1ccc2c(C3=C(c4cn(C)c5ccccc45)C(=O)NC3=O)coc2c1`, the growth is 34.8% in assay [1]; 20.3% in assay [2]; 58.4% in assay [3]; 45.3% in [4]; 9.16% (active) in [5]; 25.3% in assay [6]. In addition, the growth in assay [7] was -29.5% (active); in assay [20], 38.7%; in [8], 44.9%; in assay [9] it was 1.81% (active); in [10] it was 31.1%; in assay [12], 97.1%. For the same compound, the growth in assay [13] was 30.4%; in assay [14], -10.2% (active); in assay [15], 67.6%; in assay [16], 36.3%; in [17], 1.16% (active); in assay [19], 36.9%.

For `CCN1C(=O)N(CC)C2SC(N/N=C/c3ccccc3F)=NC21` (stereo unspecified), the growth was 31.6% in [1]; 45.1% in assay [2]; 53.3% in [3]; 30.9% in assay [4]; 4.97% (active) in assay [5]; 8.68% (active) in assay [6]. Also, the growth in [7] was -35.6% (active); in assay [8], 30.6%; in assay [9] it was -47.6% (active); in [10] it was 16.6%; in [11], 9.76% (active); in assay [12], 71.1%. For the same compound, the growth is 24.1% in assay [13]; 46.4% in [14]; 45.4% in assay [15]; 11.6% in [16]; -16.7% (active) in assay [17]; 61% in [18]. Besides, the growth in assay [19] was 17.2%.

As to `Cc1ccc(-c2cc3nc(C(Cl)Cl)nc(-c4ccccc4)n3n2)cc1`, the growth in assay [1] was 95.4%; in [2], 103%; in assay [3], 74.3%; in [4], 73.6%; in assay [5] it was 46.9%; in assay [6] it was 94.9%. The growth in assay [7] is 98.1%; in [8], 94.4%; in assay [9] it was 54.3%; in assay [10], 2.08% (active); in [11], 90.4%; in assay [12], 122%. Further, the growth in assay [13] is 79.7%; in [14], 70.4%; in [15], 89%; in [16] it was 79.8%; in assay [17], 90.8%; in assay [18], 112%. The growth in assay [19] was 112%.

As for `COc1cc(OC)c(S(N)(=O)=O)cc1C(=O)/C=C/c1ccccc1`, the growth is 28.2% in assay [1]; 38.8% in [2]; 64.6% in assay [3]; 24.8% in assay [4]; 3.32% (active) in assay [5]; 2.22% (active) in assay [6]. Further, the growth in assay [7] is 25.8%; in [8], 15.3%; in [9], 27.5%; in assay [10], 1.92% (active); in assay [11], 9.69% (active); in assay [12], 68.1%. In addition, the growth in assay [13] was 10.3%; in assay [14] it was -29.7% (active); in assay [15], 38.3%; in assay [16], 58.3%; in assay [17] it was 1.13% (active); in assay [18], 88.6%. Besides, the growth in [19] is 45.9%.

As for `COc1cc(/C=C/C(=O)c2ccc(NC(=O)COc3cccc4cccnc34)cc2)cc(OC)c1OC`, the growth in assay [1] is 78.7%; in [2], 88.7%; in assay [3] it was 90.4%; in [4], 114%; in [5], 72.5%; in assay [6] it was 90.1%. Also, the growth is 80.4% in assay [7]; 89% in [8]; 100% in [9]; 78.1% in assay [10]; 34.1% in [11]; 70.2% in assay [12]. Moreover, the growth in assay [13] is 73.7%; in [14], 86.7%; in [15] it was 81.6%; in assay [16] it was 90.8%; in assay [17], 72.3%; in [18], 74.6%. Besides, the growth in [19] is 91.4%.

The record behind these values is PubChem BioAssay (NCI).
